# Reference: publication PMC5540273 (PLoS ONE, 2017)
# Tested on: T1, p38-gamma
# T1 construct: gene MAPK12
# Conditions: concentration: 1 μM, replicates: in singlicate; n = 1
# 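Also: KINOMEscan kinase panel screen.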
row,SMILES,%Inh
1,COC(=O)c1cccc(NC(=O)NC2CCN(c3ccnc(Nc4ccc(F)cc4)n3)C2)c1 (stereo not shown) [GSK1379725],0%
2,Cc1ccc(NC(=O)Nc2ccc(Cl)cc2)cc1-c1ccc(C(=O)Nc2ccncc2)cc1 [GSK1398472],23%
3,CNc1nc(-c2ccc3c(N)n[nH]c3c2)cc(N2C[C@@H](C(=O)NC3CCCCC3)OC[C@H]2C)n1 [GSK2375584],23%
4,COc1cccc(C2=C(Nc3cc(Cl)c(O)c(Cl)c3)C(=O)NC2=O)c1 [SB-390767],0%
5,FC(F)(F)c1ccccc1-c1cc(-c2c[nH]nc2-c2ccccn2)ccn1 [GW679396],0%
6,CS(=O)(=O)Cc1ccc(Nc2nccc(-c3c(-c4cccc(NC(=O)C5CCCCC5)c4)nn4ncccc34)n2)cc1 [GSK350559],43%
7,COC(=O)c1cccc(NC(=O)NC2CCN(c3ccnc(Nc4ccc(OC)cc4)n3)C2)c1 (stereo not shown) [GSK1379746],0%
8,Nc1cccc(-c2ccc3c(N)n[nH]c3c2)n1 [GSK2192730],0%
9,Cn1cncc1C(=O)NC1CCN(c2ccnc(Nc3ccc(F)cc3)n2)C1 (stereo not shown) [GSK1379717],0%
10,CS(=O)(=O)CCNCc1nc(-c2ccc3ncnc(Nc4ccc(OCc5ccccc5)c(Cl)c4)c3c2)cs1.Cl [GW582764],0%
11,Nc1ncnc2occ(-c3ccc4c(c3)CCN4C(=O)Cc3cc(F)ccc3F)c12 [GSK2645446],7%
12,Fc1ccc(-c2nc[nH]c2-c2ccncc2)cc1 [SB-217360],39%
13,COc1ccc(Nc2nccc(N3CCC(NC(=O)C(C)c4ccc(Cl)cc4)CC3)n2)cc1 (stereo not shown) [GSK1379812],2%
14,COC(=O)C(Cc1ccccc1)NC(=O)NC1CCN(c2ccnc(Nc3ccc(F)cc3)n2)C1 (stereo not shown) [GSK1379714],12%
15,CCc1ccc(-c2ccc3c(c2)-c2n[nH]cc2S(=O)(=O)N3C)cc1,0%
16,CC(=O)c1cccc(NC(=O)NC2CCN(c3ccnc(Nc4ccc(F)cc4)n3)C2)c1 (stereo not shown) [GSK1379710],3%
17,O=C(Nc1n[nH]c2nc(-c3cccs3)c(Br)cc12)C1CCCC1 [SB-743341],13%
18,Cl.Cl.Cl.N#Cc1ccc(CCNc2nccc(-c3cccc(CN4CCNCC4)c3)n2)cc1 [GSK2137462],27%
19,COc1ccc(CSc2nnc(-c3ccc4nccn4c3)o2)cc1C(F)(F)F,3%

row,SMILES,%Inh
1,CC[C@@H]1CO[C@H](C(=O)Nc2ccccc2)CN1c1cc(-c2ccc3c(N)n[nH]c3c2)nc(NC)n1 [GSK2376236],0%
2,Cc1ccccc1-c1cc(-c2c[nH]nc2-c2ccccn2)ccn1 [GW680061],0%
3,COc1nccc(-c2c(-c3ccc(F)cc3)ncn2CCCN2CCOCC2)n1 [SB-282852],46%
4,COc1ccc(CSc2nnc(-c3ccc4ncsc4c3)o2)cc1C(F)(F)F,0%
5,O=C1NC(=O)C(c2ccc(Cl)cc2)=C1Nc1cccc(Cl)c1 [SB-317651],11%
6,COc1ccc(Nc2nccc(-c3ccc(NC(=O)c4cc5cc(F)ccc5[nH]4)cc3)n2)cc1 [GSK1229496],1%
7,CCn1c(-c2ccccc2)nc2cnccc21 [SB-733416],0%
8,O=c1cc(N2CCOCC2)nc2n(Cc3ccccc3F)ccn12 [GSK2297428],0%
9,CCCCc1nn2ncccc2c1-c1ccnc(NC2CC2)n1 [GW684374],0%
10,CC(C)c1ccc(O)cc1Nc1ccnc2ccc(C(F)(F)F)cc12 [GW482059],0%
11,COc1ccc(CSc2nnc(-c3ccc4c(c3)CCO4)o2)cc1,0%
12,O=C(Nc1n[nH]c2cc(-c3ccsc3)ccc12)C1CC1 [SB-732932],28%
13,Cc1ccc(NC(=O)c2ccc(Cl)cc2)cc1-c1ccc(C(=O)Nc2ccncc2)cc1 [GSK1398467],0%
14,CC(=O)c1c(C)c2cnc(Nc3ccn(C)n3)nc2n(C2CCCC2)c1=O,0%
15,COc1ccc2cc(-c3nc(-c4ccccc4C(C)C)[nH]c3-c3ccncc3)ccc2c1 [SB-660566],0%
16,Cc1cccc2c(-c3ccncn3)c(-c3ccc(F)cc3)nn12 [GW515532],20%
17,Cc1ccc(NC(=O)Nc2ccccc2F)cc1-c1ccc(C(=O)Nc2ccncc2)cc1 [GSK1398477],0%
18,Cn1cncc1-c1cc2c(Nc3ccc(OCc4ccccc4)cc3)ncnc2cn1 [GW281179],0%
